Shiga inhibitor: A qHTS for Small Molecule Inhibitors of Shiga Toxin; Vero cells, Shiga toxin protein synthesis inhibition reporter; inhibition, % at 38.7 µM; 9.2% of 290,000 active; in the data active = inhibition mostly above about 28%, no sharp cut-off; inactive = mostly below about 43%; also: 0% is about no effect
LmPK inh: qHTS Assay for Inhibitors of Leishmania Mexicana Pyruvate Kinase (LmPK); Potency, µM (top dose mostly 57.5 µM), for the others: at the top dose activity change, negative = inhibition, hits mostly inhibitors; 0.37% of 290,000 active; purified LmPK, Kinase-Glo ATP luminescence, 1 h; Q27686; also: potency is read from the fitted curve at half-maximal effect; % is scaled to controls: 0 for no effect and ±100 for the full control effect
Target sequence (Q27686 whole entry, looked up): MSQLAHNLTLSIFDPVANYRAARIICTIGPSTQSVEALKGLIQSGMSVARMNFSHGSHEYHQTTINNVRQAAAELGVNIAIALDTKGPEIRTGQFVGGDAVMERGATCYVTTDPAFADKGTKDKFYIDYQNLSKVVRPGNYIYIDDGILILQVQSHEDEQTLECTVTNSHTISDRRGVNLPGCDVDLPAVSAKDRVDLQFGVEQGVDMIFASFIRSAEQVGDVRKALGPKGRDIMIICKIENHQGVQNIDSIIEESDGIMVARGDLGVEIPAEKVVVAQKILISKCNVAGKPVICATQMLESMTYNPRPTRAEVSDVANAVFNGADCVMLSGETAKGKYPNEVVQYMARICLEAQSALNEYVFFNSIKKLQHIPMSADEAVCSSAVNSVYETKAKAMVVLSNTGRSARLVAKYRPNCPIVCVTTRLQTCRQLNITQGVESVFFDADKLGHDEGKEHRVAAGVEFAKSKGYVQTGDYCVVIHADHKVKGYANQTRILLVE
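In 50 mM imidazole pH 7.2 with 7 mM MgCl2, LmPK (0.1 nM) turned over PEP (0.5 mM) and ADP (0.1 mM) for 1 h at room temperature. Luciferase read-out of ATP.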
Cycloheximide cs: Cycloheximide Counterscreen for Small Molecule Inhibitors of Shiga Toxin; cell reporter, cycloheximide protein synthesis inhibition counterscreen; max response, %; 12% of 300,000 active; AID 2314, 2010; in the data active = max response mostly above about 13%, no sharp cut-off; inactive = mostly below about 14%; also: read at 38.3 µM for the half of the compounds with a filed dose; 0% is about no effect
Pf growth 48h: Primary qHTS for delayed death inhibitors of the malarial parasite plastid, 48 hour incubation. P. falciparum luciferase growth in erythrocytes, 48 h. Potency, µM (highest dose often 28.7 µM), inactives show at the highest dose activity change, negative = inhibition, most hits filed as inhibitors. 5.9% of 310,000 active. AID 504832, 2011; also: potency is read from the fitted curve at half-maximal effect; % is scaled to controls: 0 for no effect and ±100 for the full control effect
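Luciferase-expressing P. falciparum in infected erythrocytes (2% hematocrit, 0.1% parasitemia final) in RPMI 1640/0.5% Albumax were exposed to compound for 48 hours at 37 C, 5% CO2; growth read as luminescence.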
Pf growth 96h: Primary qHTS for delayed death inhibitors of the malarial parasite plastid, 96 hour incubation; P. falciparum luciferase reporter growth, 96 h; Potency, µM (highest dose often 28.7 µM), without a hit: at the highest dose activity change, negative = inhibition, most hits filed as inhibitors; 6.9% of 320,000 active; AID 504834, 2011; also: potency is read from the fitted curve at half-maximal effect; % is scaled to controls: 0 for no effect and ±100 for the full control effect
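Luminescence readout: decreased luciferase signal marks inhibited growth of reporter-expressing P. falciparum in infected red cells (2% hematocrit, 0.05% parasitemia final), exposed to compound two generations (96 h, 37 C, 5% CO2).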
Numbers without * were called inactive; ? = inconclusive; . = no result given; [ ] = another dose, or the depositor's remark. Hits are enriched below; roughly 22% of the tested compounds scored in any of these assays. Unless noted, calls follow the shape of the dose curve; as a rule, active = well fitted inhibition curve with a large enough effect; inconclusive = small, poorly fitted or top-dose-only effect, or another doubt; inactive = no such curve, though single readings can be large or run the other way.

SMILES	Shiga inhibitor	LmPK inh	Cycloheximide cs	Pf growth 48h	Pf growth 96h
COc1ccc(Nc2nnc(-c3ccncc3)s2)cc1Cl	71*	-7%	49*	7%	?
O=C(O)c1cccc(Cn2c(Cl)c(/C=N/NC(=O)c3ccccc3O)sc2=O)c1	31	-1%	17*	43%	-4%
CCN1C(=NCc2cccc(Cl)c2)N[C@@H](c2cccc(F)c2)C(C(=O)OC)=C1C	-3	-4%	-4	?	?
COC(=O)c1ccc(NC(c2ccc(Cl)cc2)P(=O)(OC)OC)cc1 (stereo not drawn)	20	9%	32*	20%	5%
Cc1cc(C(=O)N/N=C2\CC(=O)CC(C)(C)C2)c(C)n1-c1ccccc1	89*	5%	87*	?	?
CN1OC(COC(=O)c2ccccc2)CC1c1ccccc1 (stereo not drawn)	94*	0%	41*	144%	403%
CCn1c(SCC(=O)NNC(=O)c2ccc(OC)cc2)nnc1-c1cccnc1	9	-3%	-2	10%	-5%
CC1(C(=O)Nc2ccc3c(c2)OCO3)CC1(Cl)Cl (stereo not drawn)	29*	-11%	16*	20%	24%
CCOC(=O)[C@H]1[C@H]2COc3ccc(Cl)cc3[C@@H]2N2C(=O)CN(C)C(=O)[C@@]12C	.	.	.	-8%	?
O=C1C(c2ccccc2)C(c2ccccc2)NC(c2ccccc2)C1c1ccccc1 (stereo not drawn)	-12	6%	-2	1.9µM*	0%
C(#CCN1CCOCC1)COCc1ccccc1	-5	4%	1	38%	10µM*
Cc1cc(C)c(NN=c2c(=O)c3ccccc3c2=O)c(C)c1	7	-4%	30*	.	28%
COc1cccc(-c2nc(N3CCN(C)CC3)c3ccccc3n2)c1O	34	5%	14*	0%	0%
O=C1/C(=C\c2ccccc2)CCc2c1[nH]c1ccccc21	52*	2%	42*	35%	92%
COC(=O)c1ccc(C(=O)N2CCCC(CNC(=O)c3ccccc3Cl)C2)cc1 (stereo not drawn)	69	3%	13*	36%	1%
CN1CCc2c(sc(/N=C/c3c[nH]c4ccccc34)c2C#N)C1	13	-9%	10	?	?
COc1cc(C(=O)OCC(=O)NCC2CCCCC2)ccc1OCC(C)C	.	.	.	-17%	2%
CCn1c(=O)c(C(=O)Nc2ccc(C)cc2)c(O)c2ccccc21	43	1%	9	0%	-1%
CC(C)C[C@H](NC(=O)C1CCN(C(=O)[C@H](Cc2ccccc2)NC(=O)OC(C)(C)C)CC1)C(=O)O	-4	1%	-1	-12%	5%
Cc1ccc(C2CC2c2n[nH]c(=S)n2-c2ccc(C)cc2)cc1 (stereo not drawn)	-6	11µM*	9	-1%	.
O=C(Nc1c(C(=O)N2CCOCC2)cnn1-c1ccccc1Cl)c1ccco1	-11	-2%	1	7%	1%
O=C1NC(=S)N/C1=C\C=C\c1ccccc1	50*	4%	30*	59%	37%
CCOC(=O)Cc1csc(NC(=O)c2sc3nc4c(C)cc(C)cc4cc3c2N)n1	12	0%	20*	?	?
Cc1cc(C)n(CCC(=O)Nc2ccc3c(c2)OCCO3)n1	45*	-3%	15*	61%	0%
O=C1c2ccccc2NC2(CCCC2)N1N=C1CCCC1	74*	1%	29*	17%	10%
SMILES	Shiga inhibitor	LmPK inh	Cycloheximide cs	Pf growth 48h	Pf growth 96h
CCOC(=O)C(CCC(C)=O)C(=O)c1ccccc1 (stereo not drawn)	-5	1%	-1	20%	?
Cc1ccc(C(CC(=O)c2ccc(Cl)cc2)C(=O)O)cc1 (stereo not drawn)	2	-5%	0	4%	11%
COCCCNC(=O)c1ccc2c(=O)n(Cc3ccccc3OC)c(=S)[nH]c2c1	-5	0%	8	?	24%
COc1ccc(NC(=S)Nc2ccccc2)cc1	2	-9%	7	19%	-30%
CC(C)Cc1nc(N2CCN(C(=O)C(C)C)CC2)c(C#N)c2c1CCC2	48	5%	54*	151%	?
CCCCCc1cc(=O)oc2c(C(CCN3CCCC(C)C3)c3ccc(N(C)C)cc3)c(OC)cc(OC)c12 (stereo not drawn)	2	-2%	-3	?	8.3µM*
CCc1ccccc1NC(=O)CNC(=O)CCc1nc2sc3c(c2c(=O)[nH]1)CCCC3	.	.	.	5%	3%
COc1cccc(C(=O)Nc2nnc(-c3ccc(Cl)cc3)o2)c1	-3	7%	-5	?	?
CCCCN1C(=O)C2(NNc3ccccc3O2)c2ccccc21 (stereo not drawn)	62*	-5%	47*	10µM*	.
O=C(Cc1ccccc1)N/N=C/c1cc(Br)cs1	17	-7%	14*	14%	?
COc1cccc(-c2nc(C(=O)NCC3CCCO3)cc3c2[nH]c2ccccc23)c1 (stereo not drawn)	-12	-5%	-3	?	8.3µM*
CCC(=O)Nc1ccc(-c2csc(C)n2)cc1	31	-6%	23*	93%	36%
CSc1nnc(-c2cccc(NC(=S)NN)c2)o1	-1	1%	6	?	79%
O=C(CSc1nc2cc(S(=O)(=O)N3CCOCC3)ccc2o1)Nc1c(F)cccc1F	1	-1%	-2	-18%	-5%
COC(=O)C1=C(c2cccc(OCc3ccccc3)c2)C[C@@H]2CC[C@H]1N2C(=O)NCc1ccc(OC)cc1	.	.	.	7.4µM*	?
CCN(CC(=O)Nc1ccc2c(c1)OCCO2)C(=O)c1ccc(C)c(S(=O)(=O)N2CCOCC2)c1	.	.	.	?	11%
Cc1ccc(CONC(=O)c2ccc(OC(F)F)cc2)cc1	69*	-2%	24*	16%	55%
CCCCCCCCCCCCCCCCN	.	.	.	1%	-13%
O=C(NCc1ccc2c(c1)OCO2)C1CCCN1C(=O)Nc1cccc(F)c1 (stereo not drawn)	14	-4%	7	?	-1%
N#Cc1ccc(N/N=C/c2cn(-c3ccccc3)nc2-c2ccccc2)c([N+](=O)[O-])c1	10	-4%	-2	?	0.52µM*
COC(=O)[C@@H]1Cc2c([nH]c3ccccc23)C(C)(C)N1C(=O)CCl	18	-1%	18	12µM*	?
Clc1ccc(-c2cc(CSc3ccccc3)on2)cc1	132*	3%	51*	229%	214%
Cc1cc(C)c(C)c(S(=O)(=O)N[C@@H](C)C(=O)OCC(N)=O)c1C	-10	12%	1	12%	0%
C#CCn1c(=NC(=O)c2cc(Cl)sc2Cl)sc2cc(S(N)(=O)=O)ccc21	36	1%	13	13%	-11%
Cc1cccc(NC(=O)c2ccc(C)c(S(=O)(=O)N3CCCCC3)c2)n1	.	.	.	22%	?
